# Reference: PubChem BioAssay (Tox21)
# A number with no mark means an inactive call. Inconclusive results are not listed. Where a call stands in place of a potency, no number is given. Active and inactive are the calls of the source. Calls come from the whole dose curve; as a rule, active = well fitted curve in the direction sought with a large enough effect in the repeat runs; inconclusive = weak or mixed curves; inactive = no such curve, though single readings can be large; an effect the other way counts as inactive or inconclusive.
# Tests used:
# [1] = Caspase-3/7 induction in CHO-K1 cells by small molecules, qHTS assay (AID 1346980); note: nearly all actives have a fitted effect of over 15% in size
# Procedure, shortened: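 Luminescent Caspase-Glo 3/7 read (30min, room temperature) quantified apoptosis induction. Cells were wild-type CHO-K1, treated with compound for 17hr at 37 C and 5% CO2.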
# [2] = Caspase-3/7 induction in HepG2 cells by small molecules, qHTS cell viability counter screen (AID 1346981); note: nearly all actives have a fitted effect of over 30% in size; note: potency is the fitted concentration of half-maximal effect; for activity change, negative = cytotoxicity: series mostly up to about 92 µM
# Procedure, shortened: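 Wild-type HepG2 cells, 2,000/well, settled 5 hr at 37 C, 5% CO2 before compound addition. Viability read by CellTiter-Fluor fluorescence, reagent added after 16 hr compound exposure, then 1 hr at 37C, in the same wells as the caspase read.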
# [3] = target: Nuclear receptor subfamily 1 group I member 2 (Homo sapiens) (UniProt O75469); assay: Human pregnane X receptor (PXR) small molecule agonists, qHTS assay (AID 1346982); note: nearly all actives have a fitted effect of over 35% in size; note: potency is the fitted concentration of half-maximal effect
# Sequence of Nuclear receptor subfamily 1 group I member 2 (Homo sapiens) (O75469 whole entry, looked up): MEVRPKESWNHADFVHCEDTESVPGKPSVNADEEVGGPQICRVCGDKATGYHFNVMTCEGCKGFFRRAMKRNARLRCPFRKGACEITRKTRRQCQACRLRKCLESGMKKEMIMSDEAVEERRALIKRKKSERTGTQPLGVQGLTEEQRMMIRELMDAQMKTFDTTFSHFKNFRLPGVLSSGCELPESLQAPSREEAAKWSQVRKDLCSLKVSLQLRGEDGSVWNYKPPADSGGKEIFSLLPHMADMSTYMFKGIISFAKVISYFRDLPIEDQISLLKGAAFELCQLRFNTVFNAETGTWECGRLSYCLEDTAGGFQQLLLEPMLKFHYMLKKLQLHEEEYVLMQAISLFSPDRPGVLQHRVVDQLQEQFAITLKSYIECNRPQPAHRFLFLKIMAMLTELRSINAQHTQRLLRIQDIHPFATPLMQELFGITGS
# Procedure, shortened: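 PXR-Luc HepG2 reporter cells (CYP3A4-driven luciferase) in 5% charcoal-stripped FBS medium, plated 5 h before compound addition, then treated 24 h at 37C. Luciferase read by ONE-Glo luminescence after 30 min at room temperature.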
# [4] = target: Cytochrome P450 2D6 (Homo sapiens) (UniProt P10635); assay: Cytochrome P450 Family 2 Subfamily D Member 6 (CYP2D6) small molecule antagonists: luciferase reporter qHTS assay (AID 1671196); note: nearly all actives have a fitted effect of over 50% in size; note: potency is the fitted concentration of half-maximal effect; for activity change, negative = inhibition: series mostly up to about 120 µM
# Sequence of Cytochrome P450 2D6 (Homo sapiens) (P10635 whole entry, looked up): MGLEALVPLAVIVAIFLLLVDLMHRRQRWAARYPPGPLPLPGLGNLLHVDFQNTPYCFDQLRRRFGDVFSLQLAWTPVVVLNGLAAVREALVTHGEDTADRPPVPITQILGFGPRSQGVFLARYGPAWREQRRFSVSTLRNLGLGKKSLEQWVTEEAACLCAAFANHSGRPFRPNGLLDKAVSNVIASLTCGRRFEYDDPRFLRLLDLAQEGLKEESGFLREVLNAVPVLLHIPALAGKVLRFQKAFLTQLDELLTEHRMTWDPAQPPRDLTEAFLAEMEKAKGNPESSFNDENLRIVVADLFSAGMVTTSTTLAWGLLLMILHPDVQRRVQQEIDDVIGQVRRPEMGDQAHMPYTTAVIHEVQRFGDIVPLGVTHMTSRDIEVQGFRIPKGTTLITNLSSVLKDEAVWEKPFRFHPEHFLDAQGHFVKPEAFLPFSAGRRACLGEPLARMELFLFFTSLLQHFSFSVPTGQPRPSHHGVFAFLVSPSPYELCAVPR
# Procedure, shortened: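 Cell-free P450-Glo system: CYP2D6 with proluciferin substrate was pre-incubated with compound for 10 min, then reacted with NADPH regeneration for 1 h at room temperature. Luciferin product was detected after 20 min, and data were reported as relative luminescence units.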
# [5] = target: Cytochrome P450 2C19 (Homo sapiens) (UniProt P33261); assay: Cytochrome P450 Family 2 Subfamily C Member 19 (CYP2C19) small molecule antagonists: luciferase reporter qHTS assay (AID 1671197); note: nearly all actives have a fitted effect of over 65% in size; note: potency is the fitted concentration of half-maximal effect; for activity change, negative = inhibition: series mostly up to about 120 µM
# Sequence of Cytochrome P450 2C19 (Homo sapiens) (P33261 whole entry, looked up): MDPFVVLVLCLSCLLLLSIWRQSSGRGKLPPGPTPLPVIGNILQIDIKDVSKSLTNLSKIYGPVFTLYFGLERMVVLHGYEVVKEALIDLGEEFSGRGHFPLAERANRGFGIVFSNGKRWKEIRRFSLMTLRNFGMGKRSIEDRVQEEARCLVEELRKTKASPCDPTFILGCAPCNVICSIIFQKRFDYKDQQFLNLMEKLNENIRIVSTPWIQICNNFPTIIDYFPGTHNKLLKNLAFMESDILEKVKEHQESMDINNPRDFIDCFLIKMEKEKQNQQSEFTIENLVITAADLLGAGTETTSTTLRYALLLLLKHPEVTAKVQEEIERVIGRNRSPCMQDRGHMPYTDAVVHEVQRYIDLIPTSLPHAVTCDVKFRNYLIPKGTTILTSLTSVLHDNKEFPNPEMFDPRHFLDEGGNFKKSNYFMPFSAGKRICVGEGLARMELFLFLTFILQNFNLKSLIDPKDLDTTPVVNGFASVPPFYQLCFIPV
# Procedure, shortened: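 Compounds were tested on CYP2C19 activity via proluciferin conversion to luciferin. The 37C, 1 h reaction followed NADPH addition; detection reagent stopped it.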
# [6] = target: Cytochrome P450 2C9 (Homo sapiens) (UniProt P11712); assay: Cytochrome P450 Family 2 Subfamily C Member 9 (CYP2C9) small molecule antagonists: luciferase reporter qHTS assay (AID 1671198); note: nearly all actives have a fitted effect of over 50% in size; note: potency is the fitted concentration of half-maximal effect; for activity change, negative = inhibition: series mostly up to about 120 µM
# Sequence of Cytochrome P450 2C9 (Homo sapiens) (P11712 whole entry, looked up): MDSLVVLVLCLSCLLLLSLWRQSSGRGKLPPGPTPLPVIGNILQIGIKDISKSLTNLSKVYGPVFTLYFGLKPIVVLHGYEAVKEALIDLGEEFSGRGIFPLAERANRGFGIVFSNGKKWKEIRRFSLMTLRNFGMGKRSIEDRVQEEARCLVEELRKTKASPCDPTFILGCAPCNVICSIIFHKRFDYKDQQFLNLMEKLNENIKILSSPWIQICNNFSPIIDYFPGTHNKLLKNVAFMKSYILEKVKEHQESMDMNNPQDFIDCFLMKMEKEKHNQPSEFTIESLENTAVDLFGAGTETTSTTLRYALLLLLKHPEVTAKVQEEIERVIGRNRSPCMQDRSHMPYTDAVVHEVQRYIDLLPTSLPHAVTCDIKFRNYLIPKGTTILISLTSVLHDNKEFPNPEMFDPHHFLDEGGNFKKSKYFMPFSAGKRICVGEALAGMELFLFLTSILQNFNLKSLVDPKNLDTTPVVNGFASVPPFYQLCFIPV
# Procedure, shortened: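 Enzyme-substrate mix preincubated with compound 10 min at room temperature; reaction started with NADPH regeneration solution, 1 h 37C. Luminescent luciferin product read after 20 min detection reagent.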
# [7] = target: Cytochrome P450 1A2 (Homo sapiens) (UniProt P05177); assay: Cytochrome P450 Family 1 Subfamily A Member 2 (CYP1A2) small molecule antagonists: luciferase reporter qHTS assay (AID 1671199); note: nearly all actives have a fitted effect of over 50% in size; note: potency is the fitted concentration of half-maximal effect; for activity change, negative = inhibition: series mostly up to about 120 µM
# Sequence of Cytochrome P450 1A2 (Homo sapiens) (P05177 whole entry, looked up): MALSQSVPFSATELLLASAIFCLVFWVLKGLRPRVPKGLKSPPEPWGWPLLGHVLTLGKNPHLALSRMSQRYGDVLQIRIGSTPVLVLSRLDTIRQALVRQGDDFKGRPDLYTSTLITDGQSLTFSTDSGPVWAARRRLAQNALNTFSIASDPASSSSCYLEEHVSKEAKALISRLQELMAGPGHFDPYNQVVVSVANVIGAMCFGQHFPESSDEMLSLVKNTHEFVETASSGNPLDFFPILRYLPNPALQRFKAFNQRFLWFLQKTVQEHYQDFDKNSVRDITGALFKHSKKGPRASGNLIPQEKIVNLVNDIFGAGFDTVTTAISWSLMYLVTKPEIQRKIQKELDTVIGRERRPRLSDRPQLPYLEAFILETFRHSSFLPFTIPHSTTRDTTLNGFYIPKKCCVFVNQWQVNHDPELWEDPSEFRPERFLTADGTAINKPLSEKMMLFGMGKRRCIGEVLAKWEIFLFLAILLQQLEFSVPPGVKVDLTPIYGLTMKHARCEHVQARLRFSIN
# Procedure, shortened: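 P450-Glo CYP1A2 enzyme–proluciferin substrate mix with compound 10 min at room temperature, then NADPH regeneration 1 h at room temperature. Luciferin detection reagent added, luminescence read after 20 min; furafylline positive control.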
# [8] = target: Voltage-gated inwardly rectifying potassium channel KCNH2 (Homo sapiens) (UniProt Q12809); assay: Human Ether-a-go-go-Related Gene (hERG) channel small molecule antagonists: fluorescence cell-based qHTS assay (AID 1671200);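 note: hERG-expressing U2OS cells given a thallium stimulus after FluxOR II dye loading; series mostly up to about 77 µM; nearly all actives have a fitted effect of over 50% in size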
# Sequence of Voltage-gated inwardly rectifying potassium channel KCNH2 (Homo sapiens) (Q12809 whole entry, looked up): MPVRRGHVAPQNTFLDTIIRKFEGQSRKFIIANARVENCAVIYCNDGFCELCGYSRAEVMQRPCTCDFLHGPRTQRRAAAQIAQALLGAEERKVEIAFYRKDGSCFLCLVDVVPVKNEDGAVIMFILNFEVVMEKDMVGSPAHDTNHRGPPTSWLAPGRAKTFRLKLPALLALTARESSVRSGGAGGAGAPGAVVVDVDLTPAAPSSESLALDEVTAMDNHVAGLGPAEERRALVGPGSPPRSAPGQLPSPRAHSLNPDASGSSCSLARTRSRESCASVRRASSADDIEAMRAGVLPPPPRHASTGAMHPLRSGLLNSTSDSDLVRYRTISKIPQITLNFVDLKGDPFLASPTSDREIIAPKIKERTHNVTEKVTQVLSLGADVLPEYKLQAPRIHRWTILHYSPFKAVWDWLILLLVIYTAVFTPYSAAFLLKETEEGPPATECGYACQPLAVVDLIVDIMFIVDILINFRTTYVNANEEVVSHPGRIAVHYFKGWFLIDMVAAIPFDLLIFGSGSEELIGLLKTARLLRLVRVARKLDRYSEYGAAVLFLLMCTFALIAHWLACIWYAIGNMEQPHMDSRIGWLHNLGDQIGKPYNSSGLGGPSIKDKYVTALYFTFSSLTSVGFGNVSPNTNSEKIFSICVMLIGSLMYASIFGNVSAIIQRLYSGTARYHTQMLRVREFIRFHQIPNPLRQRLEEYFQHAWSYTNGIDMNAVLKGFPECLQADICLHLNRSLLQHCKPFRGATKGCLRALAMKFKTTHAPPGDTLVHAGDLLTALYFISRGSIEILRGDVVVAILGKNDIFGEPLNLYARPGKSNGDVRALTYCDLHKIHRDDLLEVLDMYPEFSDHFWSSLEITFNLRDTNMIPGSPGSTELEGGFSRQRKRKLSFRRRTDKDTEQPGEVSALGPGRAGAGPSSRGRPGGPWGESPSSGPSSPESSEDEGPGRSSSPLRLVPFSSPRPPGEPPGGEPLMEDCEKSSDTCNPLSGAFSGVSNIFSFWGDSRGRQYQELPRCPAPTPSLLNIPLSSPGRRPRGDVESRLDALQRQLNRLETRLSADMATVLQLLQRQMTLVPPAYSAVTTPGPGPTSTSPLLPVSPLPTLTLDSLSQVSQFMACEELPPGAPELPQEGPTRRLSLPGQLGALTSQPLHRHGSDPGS
# Procedure, shortened: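 Channel function was assessed by thallium flux. Cells seeded the previous day and kept at 37 C took up FluxOR II dye over 1 h in the dark at room temperature, then sat another 10 min before stimulation.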
# [9] = target: Cytochrome P450 3A4 (Homo sapiens) (UniProt P08684); assay: Cytochrome P450 Family 3 Subfamily A Member 4 (CYP3A4) small molecule antagonists: luciferase reporter qHTS assay (AID 1671201); note: nearly all actives have a fitted effect of over 50% in size; note: potency is the fitted concentration of half-maximal effect; for activity change, negative = inhibition: series mostly up to about 120 µM
# Sequence of Cytochrome P450 3A4 (Homo sapiens) (P08684 whole entry, looked up): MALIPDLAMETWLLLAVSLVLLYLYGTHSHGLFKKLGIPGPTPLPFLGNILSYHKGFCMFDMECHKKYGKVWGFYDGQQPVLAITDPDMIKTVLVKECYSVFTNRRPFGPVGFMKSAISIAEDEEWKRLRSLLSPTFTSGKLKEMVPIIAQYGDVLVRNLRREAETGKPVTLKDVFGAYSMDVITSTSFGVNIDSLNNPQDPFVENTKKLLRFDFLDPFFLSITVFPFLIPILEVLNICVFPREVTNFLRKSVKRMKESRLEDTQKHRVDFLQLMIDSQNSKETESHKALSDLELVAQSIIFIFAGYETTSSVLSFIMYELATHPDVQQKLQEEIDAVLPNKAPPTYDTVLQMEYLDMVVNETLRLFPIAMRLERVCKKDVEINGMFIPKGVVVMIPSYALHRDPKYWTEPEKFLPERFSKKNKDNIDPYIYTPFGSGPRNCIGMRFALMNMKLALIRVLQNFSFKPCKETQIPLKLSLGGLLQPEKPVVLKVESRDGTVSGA
# Procedure, shortened: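 Compounds in DMSO were pin-transferred onto CYP3A4 enzyme-substrate mix and held 10 min at room temperature. NADPH regenerating solution started the reaction for 1 h; luciferin detection reagent stopped it, and luminescence was read after 20 min.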
# [10] = target: Nuclear receptor subfamily 1 group I member 2 (Rattus norvegicus) (UniProt Q9R1A7); assay: Rat pregnane X receptor (rPXR) activation by small molecules, qHTS assay (AID 1346983); settings: rPXR luciferase reporter cells, One-Glo luminescence, 24 h; max activation: stronger effect = higher value; note: nearly all actives have a fitted effect of over 20% in size
# Sequence of Nuclear receptor subfamily 1 group I member 2 (Rattus norvegicus) (Q9R1A7 whole entry, looked up): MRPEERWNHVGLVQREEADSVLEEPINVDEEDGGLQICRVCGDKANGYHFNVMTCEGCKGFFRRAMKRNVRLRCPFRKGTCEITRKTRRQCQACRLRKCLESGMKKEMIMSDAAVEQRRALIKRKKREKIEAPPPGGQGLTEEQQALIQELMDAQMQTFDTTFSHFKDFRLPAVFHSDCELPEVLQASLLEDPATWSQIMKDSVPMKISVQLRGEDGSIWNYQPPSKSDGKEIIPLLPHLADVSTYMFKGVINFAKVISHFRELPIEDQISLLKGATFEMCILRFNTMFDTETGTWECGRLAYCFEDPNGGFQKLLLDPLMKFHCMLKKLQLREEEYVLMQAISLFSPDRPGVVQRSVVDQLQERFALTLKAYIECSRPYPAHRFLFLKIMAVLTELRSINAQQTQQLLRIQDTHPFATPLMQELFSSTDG
# Procedure, shortened: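 Luminescent readout (One-Glo luciferase, 30 min room temperature) followed 24 hr compound treatment at 37 C of rPXR cells plated 2,000 per well and preincubated 5hr; qHTS format with compounds delivered in DMSO.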
# [11] = target: Nuclear receptor subfamily 1 group I member 2 (Homo sapiens) (UniProt O75469); assay: Human pregnane X receptor (PXR) activation by small molecules, qHTS assay (AID 1346985); note: nearly all actives have a fitted effect of over 40% in size
# Procedure, shortened: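 DPX-2 cells (HepG2 co-transfected with a PXR response element and a CYP3A4-promoter luciferase construct) were seeded at 2,000 per well, rested 5 hr at 37C, then exposed to DMSO-dissolved compounds for 24 hr. Activation was read as luciferase luminescence.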
compound,measurement,setting,value
CO[Si](OC)(c1ccccc1)c1ccccc1,Potency,[1],inactive
same,Potency,[2],inactive
same,Potency,[3],34.4 µM (active)
same,Potency,[4],inactive
same,Potency,[5],10 µM (active)
same,Potency,[6],20 µM (active)
same,Potency,[7],inactive
same,Potency,[8],inactive
CCCCCCCCSCc1cc(C)c(O)c(CSCCCCCCCC)c1,Potency,[1],inactive
same,Potency,[2],inactive
same,Potency,[3],inactive
same,Potency,[4],5.03 µM (active)
same,Potency,[5],7.1 µM (active)
same,Potency,[6],8.94 µM (active)
same,Potency,[7],25.2 µM (active)
same,Potency,[8],inactive
same,Potency,[9],inactive
CCCCC/C=C\C=C\C(=O)OCC,Potency,[1],inactive
same,Potency,[2],inactive
same,Potency,[3],63.7 µM (active)
same,Potency,[4],46.7 µM (active)
same,Potency,[5],23.4 µM (active)
same,Potency,[6],13.2 µM (active)
same,Potency,[7],37.1 µM (active)
same,Potency,[9],16.6 µM (active)
CCCCCCCCCCCCS(=O)(=O)Cl,caspase-3/7 activation,[1],-1.07% [at 19 µM]
same,"activity change, negative = cytotoxicity",[2],3.84% [at 19 µM]
same,activation,[3],2.36% [at 19 µM]
same,"activity change, negative = inhibition",[4],-14.2% [at 23.6 µM]
same,"activity change, negative = inhibition",[6],-14.1% [at 23.6 µM]
same,"activity change, negative = inhibition",[7],5.89% [at 23.6 µM]
same,"activity change, negative = inhibition",[8],1.06% [at 15.8 µM]
same,"activity change, negative = inhibition",[9],-1.36% [at 23.6 µM]
Cc1ccc(C=O)cc1,Potency,[1],inactive
same,Potency,[2],inactive
same,Potency,[3],inactive
same,Potency,[4],inactive
same,Potency,[5],inactive
same,Potency,[6],inactive
same,Potency,[7],inactive
same,Potency,[8],inactive
same,Potency,[9],inactive
Cn1ccnc1,Potency,[1],inactive
same,Potency,[2],inactive
same,Potency,[3],inactive
same,Potency,[4],inactive
same,Potency,[5],inactive
same,Potency,[6],inactive
same,Potency,[7],inactive
same,Potency,[9],inactive
CCCC(C)C=O (stereo not given),Potency,[1],inactive
same,Potency,[2],inactive
same,Potency,[3],inactive
same,Potency,[4],inactive
same,Potency,[5],inactive
same,Potency,[6],inactive
same,Potency,[7],inactive
same,Potency,[8],inactive
same,Potency,[9],inactive
Cc1cccc(C)c1C,Potency,[1],inactive
same,Potency,[2],inactive
same,Potency,[3],inactive
same,Potency,[4],inactive
same,Potency,[5],inactive
same,Potency,[6],inactive
same,Potency,[8],inactive
same,Potency,[9],inactive
COc1cc([C@@H]2c3cc4c(cc3[C@@H](O[C@@H]3O[C@@H]5CO[C@@H](C)O[C@H]5[C@H](O)[C@H]3O)[C@H]3COC(=O)[C@H]23)OCO4)cc(OC)c1O,Potency,[1],inactive
Cc1cccc2c1ccc1ccccc12,Potency,[1],inactive
same,Potency,[2],inactive
same,Potency,[3],inactive
same,Potency,[4],inactive
same,Potency,[5],79.6 µM (active)
same,Potency,[7],6.33 µM (active)
same,Potency,[9],inactive
C=COCCCC,Potency,[1],inactive
same,Potency,[2],inactive
same,Potency,[3],inactive
same,Potency,[4],inactive
same,Potency,[5],inactive
same,Potency,[6],inactive
same,Potency,[7],inactive
same,Potency,[8],inactive
same,Potency,[9],inactive
Cc1ccc(C2OC[C@@H]3OC(c4ccc(C)cc4)O[C@H]([C@H](O)CO)[C@@H]3O2)cc1 (stereo not given in full),Potency,[1],inactive
same,Potency,[2],inactive
same,Potency,[3],inactive
same,Potency,[4],inactive
same,Potency,[5],6.33 µM (active)
same,Potency,[6],inactive
same,Potency,[7],inactive
Nc1cc([N+](=O)[O-])ccc1Cl,Potency,[1],inactive
same,Potency,[2],inactive
same,Potency,[3],inactive
same,Potency,[4],inactive
same,Potency,[6],inactive
same,Potency,[7],17.8 µM (active)
same,Potency,[8],inactive
COc1cc(/C=C/C(=O)CC(=O)/C=C/c2ccc(O)c(OC)c2)ccc1O,Potency,[1],inactive
same,Potency,[2],30.8 µM (active)
same,Potency,[3],24.5 µM (active)
same,max activation,[10],8.99%
same,Potency,[4],35.8 µM (active)
same,Potency,[7],31.9 µM (active)
same,Potency,[9],10.1 µM (active)
C=CC(=O)OCC(Br)CBr (stereo not given),Potency,[1],inactive
same,Potency,[2],inactive
same,Potency,[3],inactive
same,Potency,[4],inactive
same,Potency,[5],inactive
same,Potency,[6],inactive
same,Potency,[7],inactive
same,Potency,[8],inactive
same,Potency,[9],inactive
C/C(=N\[Si](C)(C)C)O[Si](C)(C)C,Potency,[1],inactive
same,Potency,[2],inactive
same,Potency,[3],inactive
same,Potency,[4],inactive
same,Potency,[5],inactive
same,Potency,[6],inactive
same,Potency,[9],inactive
C=Cc1ccncc1,Potency,[1],inactive
same,Potency,[2],inactive
same,Potency,[3],inactive
same,Potency,[4],inactive
same,Potency,[5],inactive
same,Potency,[6],inactive
same,Potency,[9],inactive
CCCOC(=O)c1ccc(O)cc1,Potency,[1],inactive
same,Potency,[2],inactive
same,Potency,[3],48.6 µM (active)
same,max activation,[10],-0.262%
same,Potency,[11],inactive
same,Potency,[8],inactive
CS(=O)(=O)c1ccc([C@@H](CC2CCCC2)C(=O)Nc2cnccn2)cc1Cl,Potency,[1],inactive
C=CC(=O)O[C@H]1C[C@@H]2CC[C@@]1(C)C2(C)C,Potency,[1],inactive
same,Potency,[2],inactive
same,Potency,[3],inactive
same,Potency,[4],inactive
same,Potency,[5],inactive
same,Potency,[6],inactive
same,Potency,[7],inactive
same,Potency,[8],inactive
same,Potency,[9],inactive
NC(=O)C1CO1 (stereo not given),Potency,[1],inactive
same,Potency,[2],inactive
same,Potency,[3],inactive
same,Potency,[4],inactive
same,Potency,[5],inactive
same,Potency,[6],inactive
same,Potency,[7],inactive
same,Potency,[8],inactive
same,Potency,[9],inactive
O=C(N[C@H](CO)[C@H](O)c1ccc([N+](=O)[O-])cc1)C(Cl)Cl,Potency,[1],inactive
COc1cc(C(C)C)ccc1C,caspase-3/7 activation,[1],-1.8% [at 19 µM]
same,"activity change, negative = cytotoxicity",[2],-0.801% [at 19 µM]
same,activation,[3],-14.1% [at 19 µM]
same,"activity change, negative = inhibition",[4],-6.69% [at 23.6 µM]
same,"activity change, negative = inhibition",[5],-21% [at 23.6 µM]
same,"activity change, negative = inhibition",[6],-6.13% [at 23.6 µM]
same,"activity change, negative = inhibition",[7],-17.4% [at 23.6 µM]
same,"activity change, negative = inhibition",[8],-1.11% [at 15.8 µM]
same,"activity change, negative = inhibition",[9],-0.0855% [at 23.6 µM]
Brc1cc(Br)cc(Br)c1,Potency,[1],inactive
same,Potency,[2],inactive
same,Potency,[3],inactive
same,Potency,[4],inactive
same,Potency,[5],inactive
same,Potency,[6],inactive
same,Potency,[8],inactive
same,Potency,[9],inactive
O=[N+]([O-])c1ccc(CO)cc1,Potency,[1],inactive
same,Potency,[2],inactive
same,Potency,[3],inactive
same,Potency,[4],inactive
same,Potency,[5],inactive
same,Potency,[6],inactive
same,Potency,[8],inactive
same,Potency,[9],inactive
Nc1ccc(N)c([N+](=O)[O-])c1,Potency,[1],inactive
same,Potency,[2],54.5 µM (active)
C/C=C/C(=O)C1=C(C)C=CCC1(C)C,Potency,[1],inactive
same,Potency,[2],inactive
same,Potency,[3],inactive
same,Potency,[4],inactive
same,Potency,[5],inactive
same,Potency,[6],inactive
same,Potency,[7],inactive
same,Potency,[8],inactive
same,Potency,[9],inactive
